# From publication PMC7862700, “An all-to-all approach to the identification of sequence-specific readers for epigenetic DNA modifications on cytosine”
# Key:
# Test in all cases: DAPPL (digital affinity profiling via proximity ligation, sequencing); 10 mM Tris-HCl pH 7.5, 50 mM NaCl, 1 mM DTT, 4% glycerol, room temperature, 30 min; GST-TFs on glutathione beads, 16-mer random dsDNA library, 0.1% formaldehyde crosslink after washing; high values mean tight binding
# FEV = target: T1, FEV (Homo sapiens, UniProt Q99581 1-238); conditions: protein: recombinant; tags: N-terminal GST; dsDNA, one strand shown
# T1 sequence: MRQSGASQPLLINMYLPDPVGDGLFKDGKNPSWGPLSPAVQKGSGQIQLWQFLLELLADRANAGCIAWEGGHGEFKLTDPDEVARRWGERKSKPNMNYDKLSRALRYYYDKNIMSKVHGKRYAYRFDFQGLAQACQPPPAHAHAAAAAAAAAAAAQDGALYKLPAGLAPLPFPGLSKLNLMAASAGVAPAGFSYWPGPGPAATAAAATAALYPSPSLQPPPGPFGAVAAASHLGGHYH
# In short: (§1)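 A tag-only sample was pooled with DNA-barcoded human transcription factors that had been expressed in yeast as GST fusions and captured on glutathione beads. The pools were incubated for 30 min at room temperature with 200 nmole of a random double-stranded 16-mer DNA library in Tris/NaCl/DTT/glycerol buffer, then washed, crosslinked with 0.1% formaldehyde, proximity-ligated (BsaI/T4 ligase, 1 h, 37 °C), PCR-amplified and sequenced on an Illumina NextSeq500. Binding signal is each hexamer's read frequency for a factor divided by its frequency for the tag-only sample.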
# ETV5 = ETV5 (Homo sapiens, UniProt P41161 1-510); conditions: protein: recombinant; tags: N-terminal GST; dsDNA, one strand shown
# Chain of ETV5 (P41161 whole entry): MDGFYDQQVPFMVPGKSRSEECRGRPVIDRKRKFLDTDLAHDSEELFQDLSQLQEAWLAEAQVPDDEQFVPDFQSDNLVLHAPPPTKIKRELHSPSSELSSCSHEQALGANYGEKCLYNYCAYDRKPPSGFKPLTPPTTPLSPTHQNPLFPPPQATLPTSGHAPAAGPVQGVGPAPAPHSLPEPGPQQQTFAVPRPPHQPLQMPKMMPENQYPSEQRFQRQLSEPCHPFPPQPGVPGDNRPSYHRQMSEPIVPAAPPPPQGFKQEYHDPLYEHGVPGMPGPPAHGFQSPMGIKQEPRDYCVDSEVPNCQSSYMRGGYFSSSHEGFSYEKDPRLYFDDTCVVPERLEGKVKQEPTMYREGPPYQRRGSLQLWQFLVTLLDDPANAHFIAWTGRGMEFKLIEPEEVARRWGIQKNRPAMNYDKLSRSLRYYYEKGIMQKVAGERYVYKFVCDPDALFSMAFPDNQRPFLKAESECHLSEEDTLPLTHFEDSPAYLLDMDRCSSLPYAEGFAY
# In short: as §1
# HSF1 = HSF1 (Homo sapiens, UniProt Q00613 1-529); conditions: protein: recombinant; tags: N-terminal GST; chain copies: 3; dsDNA, one strand shown
# Chain of HSF1 (Q00613 whole entry): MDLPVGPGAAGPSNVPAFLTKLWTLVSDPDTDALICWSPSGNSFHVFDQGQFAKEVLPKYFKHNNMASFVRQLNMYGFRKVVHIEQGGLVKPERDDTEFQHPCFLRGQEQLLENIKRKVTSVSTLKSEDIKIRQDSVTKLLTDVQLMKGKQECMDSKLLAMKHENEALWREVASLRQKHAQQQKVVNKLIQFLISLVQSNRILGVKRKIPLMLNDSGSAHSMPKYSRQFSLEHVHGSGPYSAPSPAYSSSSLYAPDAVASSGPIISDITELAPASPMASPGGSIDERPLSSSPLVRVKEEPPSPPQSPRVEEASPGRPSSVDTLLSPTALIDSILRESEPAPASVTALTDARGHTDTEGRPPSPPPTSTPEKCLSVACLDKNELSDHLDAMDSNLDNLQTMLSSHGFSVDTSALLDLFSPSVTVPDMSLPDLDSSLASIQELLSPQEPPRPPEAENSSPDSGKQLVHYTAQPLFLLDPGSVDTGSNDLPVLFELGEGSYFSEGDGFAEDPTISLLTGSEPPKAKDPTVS
# In short: as §1
# SPIC = target: T2, SPIC (Homo sapiens, UniProt Q8N5J4 1-248); conditions: protein: recombinant; tags: N-terminal GST; dsDNA, one strand shown
# T2 sequence: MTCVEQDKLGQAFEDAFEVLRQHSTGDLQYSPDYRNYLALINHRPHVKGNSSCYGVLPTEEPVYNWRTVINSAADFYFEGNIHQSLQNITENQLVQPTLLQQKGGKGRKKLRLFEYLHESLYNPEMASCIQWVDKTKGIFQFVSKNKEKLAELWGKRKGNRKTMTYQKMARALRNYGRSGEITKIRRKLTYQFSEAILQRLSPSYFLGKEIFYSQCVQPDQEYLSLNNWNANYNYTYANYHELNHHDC
# In short: as §1
# ELF4 = ELF4 (Homo sapiens, UniProt Q99607 1-663); conditions: protein: recombinant; tags: N-terminal GST; dsDNA, one strand shown
# Chain of ELF4 (Q99607 whole entry): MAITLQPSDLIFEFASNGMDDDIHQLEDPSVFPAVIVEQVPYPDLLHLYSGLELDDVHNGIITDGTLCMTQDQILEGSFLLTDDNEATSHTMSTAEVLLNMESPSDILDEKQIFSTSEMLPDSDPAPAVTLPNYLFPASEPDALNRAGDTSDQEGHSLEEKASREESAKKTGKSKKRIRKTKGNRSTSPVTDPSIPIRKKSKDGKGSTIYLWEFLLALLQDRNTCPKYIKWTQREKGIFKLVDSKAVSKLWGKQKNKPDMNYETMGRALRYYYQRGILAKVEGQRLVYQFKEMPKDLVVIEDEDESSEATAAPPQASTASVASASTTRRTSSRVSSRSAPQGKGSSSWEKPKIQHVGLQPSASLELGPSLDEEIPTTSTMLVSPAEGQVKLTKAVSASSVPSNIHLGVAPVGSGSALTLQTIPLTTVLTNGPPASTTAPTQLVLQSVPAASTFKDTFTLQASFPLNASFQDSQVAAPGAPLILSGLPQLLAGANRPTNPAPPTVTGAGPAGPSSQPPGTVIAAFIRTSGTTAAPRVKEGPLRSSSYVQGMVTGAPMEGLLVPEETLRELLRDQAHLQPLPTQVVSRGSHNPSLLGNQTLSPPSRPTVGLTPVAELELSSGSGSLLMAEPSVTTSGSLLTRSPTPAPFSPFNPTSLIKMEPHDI
# In short: as §1
# ELK4 = target: T3, ELK4 (Homo sapiens, UniProt P28324-2 1-405); conditions: protein: recombinant; tags: N-terminal GST; dsDNA, one strand shown
# T3 sequence: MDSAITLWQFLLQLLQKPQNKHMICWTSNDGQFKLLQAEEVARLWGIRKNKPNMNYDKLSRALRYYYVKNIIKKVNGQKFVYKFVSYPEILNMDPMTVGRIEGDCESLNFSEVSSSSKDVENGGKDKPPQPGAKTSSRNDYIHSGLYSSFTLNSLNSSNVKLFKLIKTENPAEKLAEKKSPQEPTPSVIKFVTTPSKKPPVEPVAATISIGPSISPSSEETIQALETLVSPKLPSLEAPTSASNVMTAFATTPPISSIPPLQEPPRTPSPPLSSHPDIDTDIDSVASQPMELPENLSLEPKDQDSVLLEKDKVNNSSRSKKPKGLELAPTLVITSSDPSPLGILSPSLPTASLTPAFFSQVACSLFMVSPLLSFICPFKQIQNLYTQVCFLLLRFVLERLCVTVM
# In short: as §1
# ETV2 = target: T4, ETV2 (Homo sapiens, UniProt O00321 1-342); conditions: protein: recombinant; tags: N-terminal GST; dsDNA, one strand shown
# T4 sequence: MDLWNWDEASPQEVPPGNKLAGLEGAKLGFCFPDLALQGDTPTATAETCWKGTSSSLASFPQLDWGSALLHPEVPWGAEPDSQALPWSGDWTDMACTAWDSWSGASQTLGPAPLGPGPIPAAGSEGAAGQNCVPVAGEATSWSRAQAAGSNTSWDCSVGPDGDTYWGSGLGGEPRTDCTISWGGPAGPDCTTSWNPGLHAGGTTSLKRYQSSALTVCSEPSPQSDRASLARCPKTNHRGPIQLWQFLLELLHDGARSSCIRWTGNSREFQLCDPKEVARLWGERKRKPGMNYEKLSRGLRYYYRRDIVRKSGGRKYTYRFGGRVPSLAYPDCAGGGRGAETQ
# In short: as §1
# ELF3 = target: T5, ELF3 (Homo sapiens, UniProt P78545 1-371); conditions: protein: recombinant; tags: N-terminal GST; dsDNA, one strand shown
# T5 sequence: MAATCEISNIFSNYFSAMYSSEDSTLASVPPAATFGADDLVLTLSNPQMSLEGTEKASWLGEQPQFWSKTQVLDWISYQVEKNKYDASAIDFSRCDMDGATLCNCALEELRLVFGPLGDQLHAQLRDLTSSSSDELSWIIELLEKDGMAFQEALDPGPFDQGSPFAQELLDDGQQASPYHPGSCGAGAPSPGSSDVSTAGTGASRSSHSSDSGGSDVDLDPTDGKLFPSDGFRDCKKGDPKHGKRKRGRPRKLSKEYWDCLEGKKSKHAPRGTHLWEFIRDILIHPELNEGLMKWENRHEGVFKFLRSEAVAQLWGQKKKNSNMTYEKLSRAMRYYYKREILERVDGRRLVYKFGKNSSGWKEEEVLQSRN
# In short: as §1
# CRX = CRX (Homo sapiens, UniProt O43186 1-299); conditions: protein: recombinant; tags: N-terminal GST; dsDNA, one strand shown
# Chain of CRX (O43186 whole entry): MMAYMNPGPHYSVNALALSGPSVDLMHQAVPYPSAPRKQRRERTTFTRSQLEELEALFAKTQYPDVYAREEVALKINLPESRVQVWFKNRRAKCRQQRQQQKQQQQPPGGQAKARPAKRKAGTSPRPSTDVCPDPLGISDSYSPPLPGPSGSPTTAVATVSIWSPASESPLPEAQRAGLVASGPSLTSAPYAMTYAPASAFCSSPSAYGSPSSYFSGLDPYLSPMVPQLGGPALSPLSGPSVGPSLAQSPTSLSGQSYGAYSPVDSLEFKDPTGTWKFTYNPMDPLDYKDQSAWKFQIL
# In short: as §1
sequence,measurement,setting,value
TCCCGC,binding signal,FEV,"1.46 fold enrichment (6-mer frequency, TF over GST control)"
same,binding signal,ETV5,"1.41 fold enrichment (6-mer frequency, TF over GST control)"
same,binding signal,HSF1,"1.57 fold enrichment (6-mer frequency, TF over GST control)"
same,binding signal,SPIC,"1.46 fold enrichment (6-mer frequency, TF over GST control)"
same,binding signal,ELF4,"1.55 fold enrichment (6-mer frequency, TF over GST control)"
same,binding signal,ELK4,"1.26 fold enrichment (6-mer frequency, TF over GST control)"
same,binding signal,ETV2,"1.31 fold enrichment (6-mer frequency, TF over GST control)"
same,binding signal,ELF3,"1.36 fold enrichment (6-mer frequency, TF over GST control)"
same,binding signal,CRX,"1.42 fold enrichment (6-mer frequency, TF over GST control)"
